Assay [1] addresses human Protein Tyrosine Phosphatase Receptor Type M (PTPRM), PTPRM (gene 5797) (UniProt P28827). Description: NVS_ENZ_hPTPRM: NovaScreen (NVS) Enzymatic Assay for human Protein Tyrosine Phosphatase Receptor Type M (PTPRM) (AID 2283215). Summed up: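 Read-out is fluorescence after electrophoretic separation of substrate and product, taken 1.33 h post-dosing with recombinant enzyme. Compounds screened at 25 uM in duplicate, then concentration series for actives; activity as signal loss relative to DMSO.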

Assay [2] has as its target human Sirtuin 2 (SIRT2), SIRT2 (gene 22933) (UniProt Q8IXJ6). Kind of assay: NVS_ENZ_hSIRT2: NovaScreen (NVS) Enzymatic Assay for human Sirtuin 2 (SIRT2) (AID 2283217). Summed up: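 Single-point duplicate screen at 25 uM, then concentration-response (max 50 uM) for chemicals passing threshold. Enzyme activity of recombinant human SIRT2 measured after 1 hr by fluorescence with mobility-shift separation of product; DMSO baseline.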

Assay [3] addresses human SRC Proto-Oncogene, Non-receptor Tyrosine Kinase (SRC), SRC (gene 6714) (UniProt P12931). Description: NVS_ENZ_hSRC: NovaScreen (NVS) Enzymatic Assay for human SRC Proto-Oncogene, Non-receptor Tyrosine Kinase (SRC) (AID 2283223). The method in brief:
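Compounds passing 30% inhibition at 25 uM (duplicate) were titrated to a top concentration of 50 uM. Enzyme activity read by fluorescence with mobility-shift substrate/product separation after 1 h; DMSO baseline.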

The target of assay [4] is human Vascular Endothelial Growth Factor Receptor 3 (VEGFR3), FLT4 (gene 2324) (UniProt P35916). Kind of assay: NVS_ENZ_hVEGFR3: NovaScreen (NVS) Enzymatic Assay for human Vascular Endothelial Growth Factor Receptor 3 (VEGFR3) (AID 2283229). The method in brief:
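Chemicals first run in duplicate at 25 uM, with actives re-tested in concentration series to a top of 50 uM. Recombinant VEGFR3 activity measured after 1 h via fluorescence with mobility-shift product separation; inhibition fitted relative to DMSO.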

Assay [5] deals with human Vascular Endothelial Growth Factor Receptor 2 (VEGFR2), KDR (gene 3791) (UniProt P35968). Description: NVS_ENZ_hVEGFR2: NovaScreen (NVS) Enzymatic Assay for human Vascular Endothelial Growth Factor Receptor 2 (VEGFR2) (AID 2283230). The method in brief:
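Cell-free recombinant VEGFR2 kinase, fluorescent substrate with electrophoretic mobility-shift separation; read 1 h after dosing. Screened at 25 uM in duplicate, hits to concentration-response up to 50 uM; loss-of-signal versus DMSO.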

In assay [6] the target is sheep Cyclooxygenase-1 (Cox1), PTGS1 (gene 443551) (UniProt P05979). Kind of assay: NVS_ENZ_oCOX1: NovaScreen (NVS) Enzymatic Assay for sheep Cyclooxygenase-1 (Cox1) (AID 2283239).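 Note: actives reduce cyclooxygenase activity so potencies are for inhibitors.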 The method in brief:
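Ovine seminal vesicle extract; absorbance (colorimetric) enzyme read-out at 0.66 h post-dose. Primary: single conc 25 uM, duplicate. Follow-up: concentration series on actives. Activity = signal loss vs DMSO baseline.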

Assay [7] has as its system guinea pig Leukotriene B4 Receptor (LTB4), gene 100379538. Kind of assay: NVS_GPCR_gLTB4: NovaScreen (NVS) G Protein-Coupled Receptor Assay for guinea pig Leukotriene B4 Receptor (LTB4) (AID 2283247). Summed up:
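Membranes from guinea pig spleen incubated 2 h with radioligand and compound; bound counts measured by filtration and scintillation. Screened first at 25 uM in duplicate, then actives titrated to a 50 uM top concentration relative to DMSO.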

Assay [8] deals with guinea pig Leukotriene D4 Receptor (LTD4), CYSLTR1 (gene 100135514) (UniProt Q2NNR5). Kind of assay: NVS_GPCR_gLTD4: NovaScreen (NVS) G Protein-Coupled Receptor Assay for guinea pig Leukotriene D4 Receptor (LTD4) (AID 2283248). Summed up: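 Guinea pig lung membrane preparation; bound radioligand measured by filter scintillation after 1 h, loss of signal versus DMSO marking displacement. Compounds tested at 25 uM in duplicate, hits retested to max 50 uM.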

Assay [9] concerns the target bovine Dopamine Receptor (DR), Non-selective Binding, DRD1 (gene 281125) (UniProt Q95136). Kind of assay: NVS_GPCR_bDR_NonSelective: NovaScreen (NVS) G Protein-Coupled Receptor Assay for bovine Dopamine Receptor (DR), Non-selective Binding (AID 2283241). Summed up: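 Filter-based radioligand binding with bovine striatal membrane, incubated 1 h; DMSO as negative baseline. Initial duplicate single-point test at 25 uM preceded concentration series for actives.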

Assay [10] concerns the target human Rho Associated Coiled-coil Containing Protein Kinase 1 (ROCK1), ROCK1 (gene 6093) (UniProt Q13464). Description: NVS_ENZ_hROCK1: NovaScreen (NVS) Enzymatic Assay for human Rho Associated Coiled-coil Containing Protein Kinase 1 (ROCK1) (AID 2283214). Summed up: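 Compounds first run in duplicate at 25 uM against recombinant human ROCK1, then followed in concentration series. Kinase activity was read 1 h post-dosing by fluorescence with mobility-shift separation, as signal loss relative to DMSO.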

The target in assay [11] is rabbit Imidazoline 2 Central (I2C), CKB (gene 100009085) (UniProt P00567). Kind of assay: NVS_ENZ_rabI2C: NovaScreen (NVS) Enzymatic Assay for rabbit Imidazoline 2 Central (I2C) (AID 2283228). Summed up: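 Rabbit brain membranes, cell-free; readout by filter-based scintillation counting 1.5 hours after dosing, loss of signal vs DMSO. Initial duplicate test at 25 uM, then concentration-response with 50 uM top concentration.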
rabbit Imidazoline 2 Central (I2C), CKB (gene 100009085), sequence (P00567 whole entry, looked up): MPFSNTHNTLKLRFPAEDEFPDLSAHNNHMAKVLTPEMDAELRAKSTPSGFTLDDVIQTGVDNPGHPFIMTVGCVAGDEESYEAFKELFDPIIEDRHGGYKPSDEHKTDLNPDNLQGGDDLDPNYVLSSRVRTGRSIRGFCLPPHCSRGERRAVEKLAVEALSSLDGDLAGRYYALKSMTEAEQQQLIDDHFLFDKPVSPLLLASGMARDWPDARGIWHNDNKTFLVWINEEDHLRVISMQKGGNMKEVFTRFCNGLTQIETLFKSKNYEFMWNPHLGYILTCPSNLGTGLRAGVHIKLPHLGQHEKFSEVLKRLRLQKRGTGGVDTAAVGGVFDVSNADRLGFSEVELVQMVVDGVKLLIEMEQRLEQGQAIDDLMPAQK

For assay [12], the target named is rat Constitutive Nitric Oxide Synthase (CNOS), Nos1 (gene 24598) (UniProt P29476). Description: NVS_ENZ_rCNOS: NovaScreen (NVS) Enzymatic Assay for rat Constitutive Nitric Oxide Synthase (CNOS) (AID 2283236). The method in brief: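 Single 25 uM duplicate screen, then concentration series to 50 uM for chemicals meeting threshold. Rat brain membrane-derived CNOS activity detected radiometrically by filtration and scintillation counting, 1 h after compound addition; DMSO as baseline.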

For assay [13], the target named is Adenosine receptor A1 (Bos taurus) (UniProt P28190). Kind of assay: NVS_GPCR_bAdoR_NonSelective: NovaScreen (NVS) G Protein-Coupled Receptor Assay for bovine Adenosine Receptor (AdoR), Non-selective Binding (AID 2283244). Summed up:
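Cell-free binding with membranes from bovine striatum: radioligand displaced by test chemical, read after 1 h by filtration and scintillation. Single-point 25 uM duplicate primary, 50 uM top concentration in follow-up curves, DMSO baseline.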

Assay [14] concerns the target sheep Cyclooxygenase-2 (Cox2), PTGS2 (gene 443460) (UniProt P79208). Kind of assay: NVS_ENZ_oCOX2: NovaScreen (NVS) Enzymatic Assay for sheep Cyclooxygenase-2 (Cox2) (AID 2283231). Summed up: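 Compounds were first run at 25 uM in duplicate against tissue-extracted ovine COX-2; those passing a preset inhibition threshold went to singleton concentration-response testing with a 50 uM maximum. Read-out: absorbance at 0.66 hour.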

Assay [15] concerns the target human Sirtuin 1 (SIRT1), SIRT1 (gene 23411) (UniProt Q96EB6). Kind of assay: NVS_ENZ_hSIRT1: NovaScreen (NVS) Enzymatic Assay for human Sirtuin 1 (SIRT1) (AID 2283219). The method in brief: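 Cell-free recombinant SIRT1 with a fluorescent substrate; substrate and product separated by electrophoretic mobility shift and read by fluorescence intensity, 1 h after dosing. Primary screen at 25 uM in duplicate; hits re-run in concentration-response up to 50 uM, relative to DMSO.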

The target of assay [16] is human Vascular Endothelial Growth Factor Receptor 1 (VEGFR1), FLT1 (gene 2321) (UniProt P17948). Kind of assay: NVS_ENZ_hVEGFR1: NovaScreen (NVS) Enzymatic Assay for human Vascular Endothelial Growth Factor Receptor 1 (VEGFR1) (AID 2283226). The method in brief:
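Kinase activity of recombinant human VEGFR1 was read by fluorescence after electrophoretic separation of product from substrate, 1 h post-dosing; initial duplicate single-point testing at 25 uM, followed by concentration-series follow-up, with DMSO as baseline.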

The target in assay [17] is human Sirtuin 3 (SIRT3), SIRT3 (gene 23410) (UniProt Q9NTG7). Kind of assay: NVS_ENZ_hSIRT3: NovaScreen (NVS) Enzymatic Assay for human Sirtuin 3 (SIRT3) (AID 2283222). The method in brief: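 Cell-free enzyme assay with recombinant protein and fluorescent substrate, product separated by electrophoretic mobility shift; read 1 hour after dosing. Screened in duplicate at 25 uM, then singleton concentration-response up to 50 uM; loss of signal versus DMSO.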

Assay [18] addresses human Tropomyosin Receptor Kinase A (TRKA), NTRK1 (gene 4914) (UniProt P04629). Kind of assay: NVS_ENZ_hTrkA: NovaScreen (NVS) Enzymatic Assay for human Tropomyosin Receptor Kinase A (TRKA) (AID 2283224). Summed up: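 Compounds were screened at 25 uM in duplicate, then concentration series to a 50 uM top for those meeting threshold (e.g. 30% inhibition). Enzyme was recombinant human TrkA, incubated 1 h. Product formation was quantified by fluorescence after mobility-shift separation.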

Assay [19] has as its system bovine Histamine 1 Receptor (H1), gene 281231. Kind of assay: NVS_GPCR_bH1: NovaScreen (NVS) G Protein-Coupled Receptor Assay for bovine Histamine 1 Receptor (H1) (AID 2283246). Summed up: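 Hits from a 25 uM duplicate primary screen were retested in concentration series (top 50 uM); binding measured as scintillation-counted displacement of radioligand from bovine cerebellar membranes after 1 h, normalised to DMSO.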

Records with an inconclusive call do not appear. Calls of active or inactive are those of the source. Rule for the calls: active = hit-call score of the fitted dose curve at least 0.9, where 1 is the maximum; inconclusive = response in the unintended direction; inactive = score below 0.9.

human Vascular Endothelial Growth Factor Receptor 2 (VEGFR2), KDR (gene 3791), sequence (P35968 whole entry, looked up): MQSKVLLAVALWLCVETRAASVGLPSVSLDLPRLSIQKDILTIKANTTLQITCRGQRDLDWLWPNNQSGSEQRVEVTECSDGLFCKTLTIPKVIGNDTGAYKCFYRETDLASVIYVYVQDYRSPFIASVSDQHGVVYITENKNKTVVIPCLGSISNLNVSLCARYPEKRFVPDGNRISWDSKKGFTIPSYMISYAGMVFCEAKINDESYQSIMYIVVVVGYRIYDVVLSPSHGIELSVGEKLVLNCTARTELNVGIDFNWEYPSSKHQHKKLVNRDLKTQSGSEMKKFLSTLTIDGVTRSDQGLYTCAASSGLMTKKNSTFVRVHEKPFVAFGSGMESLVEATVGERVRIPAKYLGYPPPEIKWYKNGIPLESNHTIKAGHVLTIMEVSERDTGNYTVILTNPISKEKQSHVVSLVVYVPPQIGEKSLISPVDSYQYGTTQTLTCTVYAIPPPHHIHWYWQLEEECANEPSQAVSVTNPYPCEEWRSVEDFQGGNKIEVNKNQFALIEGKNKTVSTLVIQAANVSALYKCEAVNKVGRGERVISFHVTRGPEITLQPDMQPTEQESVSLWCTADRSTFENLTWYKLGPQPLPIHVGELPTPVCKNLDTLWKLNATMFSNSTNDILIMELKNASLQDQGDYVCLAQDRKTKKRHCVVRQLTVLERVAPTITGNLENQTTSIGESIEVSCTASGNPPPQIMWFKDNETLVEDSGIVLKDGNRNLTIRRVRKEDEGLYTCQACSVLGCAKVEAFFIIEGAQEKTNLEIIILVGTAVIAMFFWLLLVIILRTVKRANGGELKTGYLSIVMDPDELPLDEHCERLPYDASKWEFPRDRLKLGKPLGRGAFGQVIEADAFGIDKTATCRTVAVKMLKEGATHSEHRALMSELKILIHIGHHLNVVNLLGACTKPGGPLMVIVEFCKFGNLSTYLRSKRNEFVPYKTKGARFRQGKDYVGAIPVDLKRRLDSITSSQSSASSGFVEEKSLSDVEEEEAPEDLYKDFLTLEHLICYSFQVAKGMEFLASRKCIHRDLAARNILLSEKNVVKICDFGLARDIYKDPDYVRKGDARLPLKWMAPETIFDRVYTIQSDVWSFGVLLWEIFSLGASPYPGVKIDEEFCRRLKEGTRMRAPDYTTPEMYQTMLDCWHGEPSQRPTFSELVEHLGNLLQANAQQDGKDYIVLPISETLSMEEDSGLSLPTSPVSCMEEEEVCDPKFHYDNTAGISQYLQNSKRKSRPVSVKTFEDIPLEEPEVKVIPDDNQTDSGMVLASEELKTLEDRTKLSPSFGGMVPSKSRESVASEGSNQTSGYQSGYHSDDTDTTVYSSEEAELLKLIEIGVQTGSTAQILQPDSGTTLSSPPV
Adenosine receptor A1 (Bos taurus), sequence (P28190 whole entry, looked up): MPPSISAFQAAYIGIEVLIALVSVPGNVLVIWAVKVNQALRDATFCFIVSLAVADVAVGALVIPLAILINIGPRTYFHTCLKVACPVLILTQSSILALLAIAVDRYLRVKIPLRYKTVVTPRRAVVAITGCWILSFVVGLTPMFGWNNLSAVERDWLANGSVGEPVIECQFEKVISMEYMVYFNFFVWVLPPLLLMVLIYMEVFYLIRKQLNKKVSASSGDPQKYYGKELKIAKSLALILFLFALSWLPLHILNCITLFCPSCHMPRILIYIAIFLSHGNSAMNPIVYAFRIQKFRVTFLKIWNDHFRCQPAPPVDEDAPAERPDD
sheep Cyclooxygenase-1 (Cox1), PTGS1 (gene 443551), sequence (P05979 whole entry, looked up): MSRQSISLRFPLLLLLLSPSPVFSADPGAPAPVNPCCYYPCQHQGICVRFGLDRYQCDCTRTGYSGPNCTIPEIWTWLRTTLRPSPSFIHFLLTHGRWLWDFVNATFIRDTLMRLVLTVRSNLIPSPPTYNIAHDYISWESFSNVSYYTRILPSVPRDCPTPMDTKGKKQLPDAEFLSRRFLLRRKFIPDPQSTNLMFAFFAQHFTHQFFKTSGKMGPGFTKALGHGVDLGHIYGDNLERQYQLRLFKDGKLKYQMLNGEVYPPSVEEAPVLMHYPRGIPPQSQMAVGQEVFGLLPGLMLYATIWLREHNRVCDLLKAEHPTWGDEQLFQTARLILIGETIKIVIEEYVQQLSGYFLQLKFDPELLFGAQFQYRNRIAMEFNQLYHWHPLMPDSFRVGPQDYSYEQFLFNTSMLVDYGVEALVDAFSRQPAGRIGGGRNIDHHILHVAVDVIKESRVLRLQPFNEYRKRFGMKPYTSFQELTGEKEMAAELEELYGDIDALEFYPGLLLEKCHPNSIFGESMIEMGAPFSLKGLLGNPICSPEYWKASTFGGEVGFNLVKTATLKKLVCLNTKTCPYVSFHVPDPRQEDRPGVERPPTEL
human Sirtuin 2 (SIRT2), SIRT2 (gene 22933), sequence (Q8IXJ6 whole entry, looked up): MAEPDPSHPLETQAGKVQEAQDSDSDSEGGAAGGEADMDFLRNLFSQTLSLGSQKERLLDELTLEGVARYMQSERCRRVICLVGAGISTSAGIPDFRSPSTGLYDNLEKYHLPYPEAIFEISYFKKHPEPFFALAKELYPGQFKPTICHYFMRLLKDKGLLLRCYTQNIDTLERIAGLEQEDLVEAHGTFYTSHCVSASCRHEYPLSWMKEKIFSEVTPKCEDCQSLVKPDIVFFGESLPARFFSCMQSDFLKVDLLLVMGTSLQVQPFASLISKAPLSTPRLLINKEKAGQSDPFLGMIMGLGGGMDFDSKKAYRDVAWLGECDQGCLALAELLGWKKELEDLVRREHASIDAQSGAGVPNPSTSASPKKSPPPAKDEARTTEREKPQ
human Vascular Endothelial Growth Factor Receptor 1 (VEGFR1), FLT1 (gene 2321), sequence (P17948 whole entry, looked up): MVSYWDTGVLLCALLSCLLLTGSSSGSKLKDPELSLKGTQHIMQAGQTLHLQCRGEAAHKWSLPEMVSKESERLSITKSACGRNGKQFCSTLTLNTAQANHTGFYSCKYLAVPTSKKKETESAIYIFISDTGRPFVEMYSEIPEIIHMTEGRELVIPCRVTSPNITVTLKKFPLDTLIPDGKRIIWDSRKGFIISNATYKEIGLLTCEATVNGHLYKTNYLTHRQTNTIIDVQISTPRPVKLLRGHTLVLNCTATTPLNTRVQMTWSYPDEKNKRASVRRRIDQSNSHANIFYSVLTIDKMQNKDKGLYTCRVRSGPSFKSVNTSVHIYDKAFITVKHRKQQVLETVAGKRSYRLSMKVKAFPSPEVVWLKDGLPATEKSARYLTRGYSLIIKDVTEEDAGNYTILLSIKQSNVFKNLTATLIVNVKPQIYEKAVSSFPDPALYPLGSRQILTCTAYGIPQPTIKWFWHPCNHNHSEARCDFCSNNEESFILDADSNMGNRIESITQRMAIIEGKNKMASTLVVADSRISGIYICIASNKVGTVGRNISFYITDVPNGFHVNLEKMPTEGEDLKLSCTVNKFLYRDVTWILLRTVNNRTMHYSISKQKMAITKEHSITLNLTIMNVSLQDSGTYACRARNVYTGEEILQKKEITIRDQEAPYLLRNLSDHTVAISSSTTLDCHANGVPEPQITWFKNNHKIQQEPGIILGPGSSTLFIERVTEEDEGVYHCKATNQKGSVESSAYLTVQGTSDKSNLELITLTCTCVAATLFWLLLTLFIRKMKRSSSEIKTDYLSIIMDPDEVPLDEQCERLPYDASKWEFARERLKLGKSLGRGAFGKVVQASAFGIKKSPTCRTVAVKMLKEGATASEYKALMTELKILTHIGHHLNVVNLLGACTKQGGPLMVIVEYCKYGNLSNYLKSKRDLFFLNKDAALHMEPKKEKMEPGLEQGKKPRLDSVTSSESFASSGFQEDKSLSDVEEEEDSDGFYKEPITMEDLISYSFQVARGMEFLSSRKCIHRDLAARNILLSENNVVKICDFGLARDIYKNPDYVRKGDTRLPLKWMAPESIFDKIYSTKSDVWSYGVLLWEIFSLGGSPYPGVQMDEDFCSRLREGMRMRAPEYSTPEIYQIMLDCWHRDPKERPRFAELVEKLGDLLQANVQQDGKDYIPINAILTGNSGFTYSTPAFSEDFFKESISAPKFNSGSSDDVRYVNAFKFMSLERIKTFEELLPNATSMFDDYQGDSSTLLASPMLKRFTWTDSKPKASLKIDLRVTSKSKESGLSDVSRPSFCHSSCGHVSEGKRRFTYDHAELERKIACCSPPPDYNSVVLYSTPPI
sheep Cyclooxygenase-2 (Cox2), PTGS2 (gene 443460), sequence (P79208 whole entry, looked up): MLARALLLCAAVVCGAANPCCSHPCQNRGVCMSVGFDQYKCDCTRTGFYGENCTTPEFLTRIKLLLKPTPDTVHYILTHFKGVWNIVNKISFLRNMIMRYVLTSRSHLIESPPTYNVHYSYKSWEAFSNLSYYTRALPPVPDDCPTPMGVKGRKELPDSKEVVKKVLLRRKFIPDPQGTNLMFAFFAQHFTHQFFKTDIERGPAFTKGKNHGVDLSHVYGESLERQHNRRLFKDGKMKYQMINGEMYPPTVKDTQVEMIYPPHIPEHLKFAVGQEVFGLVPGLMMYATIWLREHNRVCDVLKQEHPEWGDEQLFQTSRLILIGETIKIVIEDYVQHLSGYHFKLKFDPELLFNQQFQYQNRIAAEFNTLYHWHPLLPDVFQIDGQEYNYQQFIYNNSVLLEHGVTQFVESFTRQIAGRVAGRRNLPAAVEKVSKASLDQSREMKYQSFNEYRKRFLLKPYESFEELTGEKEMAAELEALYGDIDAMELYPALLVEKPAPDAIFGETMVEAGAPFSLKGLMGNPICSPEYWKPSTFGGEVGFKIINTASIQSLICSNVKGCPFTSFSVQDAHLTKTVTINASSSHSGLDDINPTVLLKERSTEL

Take `CCCCCCCCCCCCc1ccccc1S(=O)(=O)O`: the AC50 in assay [1] is 16.3 µM (active); in assay [2], 24.4 µM (active); in [4], 9.14 µM (active); in assay [5] it was 39.2 µM (active); in [6] it was 9.01 µM (active); in assay [7] it was 7.5 µM (active). Moreover, the AC50 in [8] is 25 µM (active). Besides, in assay [3], the molecule was called inactive.

Take `COc1ccc([N+](=O)[O-])cc1N`: the AC50 in [6] was 12.2 µM (active).

In the case of `N#C[C@@H]1CC(F)(F)CN1C(=O)CNC1CC2CCC(C1)N2c1ncccn1` (some centres not stated), the molecule was called inactive in [6].

As for `CC(=O)NC1(c2cccc(F)c2)CCN(CC[C@@]2(c3ccc(Cl)c(Cl)c3)CN(c3ccccc3)C(=O)CO2)CC1`, in [9], the AC50 was 11.3 µM (active).

Regarding `NC(=O)N1C(=O)C(C(=O)c2cc(Cl)cs2)c2cc(F)c(Cl)cc21` (configuration not stated), the molecule was called inactive in assay [10], in assay [11], in assay [12] and in [13]. Moreover, the AC50 in assay [7] is 0.585 µM (active).

With `Oc1cccc(O)c1`, in assay [6], the AC50 was 10.4 µM (active).

As for `OC1CCCCC1`, the result in assay [14] was inactive.

Take `CCCCCCCC(=O)O`: the molecule was called inactive in [2], in [11] and in [8]. In assay [15], the AC50 was 6.65 µM (active).

As for `CN1CCN(c2ccccc2/C=C2\SCCN(c3ccc(Cl)c(Cl)c3)C2=O)CC1`, in assay [12], the molecule was classed as inactive.

With `CCCOC(=O)c1ccc(O)cc1`, the molecule was classed as inactive in [16] and in assay [7]. The AC50 in [14] is 25 µM (active).

Take `CCCCC(CC)COC(=O)CCCCC(=O)OCC(CC)CCCC` (configuration not stated): in assay [15], the result was inactive.

Take `CC(C)(C)c1ccc(O)c(C(C)(C)C)c1`: the molecule was called inactive in assay [5] and in assay [13].

For `CCC(=C(c1ccc(O)cc1)c1ccc(OCCN(C)C)cc1)c1ccccc1`, in assay [17], the molecule was called inactive. Besides, the AC50 in assay [11] is 408 nM (active).

As for `O=C(O)Cc1cc(I)c(Oc2cc(I)c(O)c(I)c2)c(I)c1`, the result in [3], in [16], in assay [4], in assay [5] and in assay [13] was inactive. Moreover, in assay [18], the AC50 is 1.6 µM (active).

With `c1ccc2c(c1)ccc1ccccc12`, the call in [10] was inactive. Besides, in assay [12], the AC50 was 1.16 µM (active).

Take `C#C[C@]1(O)CC[C@H]2[C@@H]3CCC4=CC(=O)CC[C@@H]4[C@H]3CC[C@@]21C`: in assay [19], the molecule was classed as inactive.

Regarding `CC(C)(C)c1cccc(C(C)(C)C)c1O`, the molecule was classed as inactive in assay [2] and in assay [16].

What is called AC50 is the concentration giving half of the maximal activity seen.

The values are drawn from PubChem BioAssay (EPA / NIEHS).
